FLuc modulator = inhibits or activates purified firefly luciferase, miR-21 counter-screen. P08659. purified FLuc, Km substrates, luminescence inhibition. Potency, µM (doses to about 57.5 µM), without a hit: at the top dose activity change, negative = inhibition, usual class: inhibitors. 360,000 compounds, 6.9% hits. AID 588342;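 also: plate controls were vehicle for no effect and reference inhibitor for full effect; nearly all actives have a fitted effect of over 55% in size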
Target sequence (P08659 whole entry, looked up): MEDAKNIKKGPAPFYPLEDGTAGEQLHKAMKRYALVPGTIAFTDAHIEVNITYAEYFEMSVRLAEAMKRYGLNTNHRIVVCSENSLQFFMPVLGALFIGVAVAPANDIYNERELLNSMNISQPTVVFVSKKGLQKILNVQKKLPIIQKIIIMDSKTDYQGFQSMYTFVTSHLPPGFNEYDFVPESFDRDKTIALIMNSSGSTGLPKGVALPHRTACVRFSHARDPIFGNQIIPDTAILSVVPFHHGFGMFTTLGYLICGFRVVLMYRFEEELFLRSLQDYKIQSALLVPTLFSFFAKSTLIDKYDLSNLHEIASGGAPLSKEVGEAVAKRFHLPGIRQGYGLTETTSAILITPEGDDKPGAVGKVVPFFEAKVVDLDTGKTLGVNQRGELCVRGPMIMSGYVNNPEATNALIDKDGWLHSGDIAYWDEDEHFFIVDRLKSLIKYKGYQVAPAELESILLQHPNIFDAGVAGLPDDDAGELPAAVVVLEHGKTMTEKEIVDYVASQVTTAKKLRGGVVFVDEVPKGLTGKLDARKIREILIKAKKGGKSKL
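Purified P. pyralis luciferase (10nM final) with 10uM D-luciferin and 10uM ATP (Km levels) in 50mM Tris acetate pH 7.5, 10mM Mg acetate, 0.01% Tween-20, 0.05% BSA; qHTS 6-point titration, ~60 µM downward; luminescence read.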
ELG1 genotoxic = induces genotoxicity in HEK293T cells with luciferase-tagged ELG1 | AID 504466 | Potency, µM (titrated, usually from 46 µM), without a hit: at the highest dose activity change, positive = activation, actives largely listed as activators | HEK293T ELG1-luciferase reporter, luminescence, 16 h | 330,000 compounds, 1.3% hits; also: % of control where 0% means no effect; nearly all actives have a fitted effect of over 60% in size
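Step 1: seed 2,000 HEK293T ELG1-luciferase cells per well. Step 2: add compound or DMSO, incubate 16 hr at 37 °C. Step 3: ONE-Glo, 30 min at room temperature, read luminescence.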
SMN2 splice up = increases expression of the SMN2 splice variant | 210,000 compounds, 2.8% hits | HEK293 SMN2-luciferase splicing reporter, luminescence, 30-36 h | Potency, µM (highest dose often 46.1 µM), for the others: top-dose activity change, positive = activation, most hits filed as activators; also: % of control where 0% means no effect; nearly all actives have a fitted effect of over 55% in size
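HEK293 cells carry an SMN2 minigene-luciferase reporter in which exon 7 inclusion puts luciferase in frame. Cells were seeded at 2000 cells/well, attached for 10-12 hours, then exposed to compounds for 30-36 hours at 37C before ONE-Glo luminescence.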
NPC1 prom act = activates the NPC1 promoter; AID 485313; Potency, µM (doses to about 9.22 µM), for the others: at the top dose activation, hits mostly activators; 320,000 compounds, 2.4% hits; Huh7 NPC1 promoter luciferase reporter, 24 h; also: % of control where 0% means no effect; nearly all actives have a fitted effect of over 60% in size
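Luciferase expression driven by the NPC1 promoter was measured in stably transfected Huh7 cells after a 24 h compound incubation, using a luciferase reagent and a luminescence read.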
Rab9 prom act = activators of Rab9 promoter; Huh7 Rab9 promoter-luciferase reporter, luminescence, 24 h; Potency, µM (highest dose often 9.22 µM), without a hit: at the highest dose activation, negative = inhibition, hits mostly activators; 320,000 compounds, 2.8% hits; also: % of control where 0% means no effect; nearly all actives have a fitted effect of over 60% in size
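Luciferase signal after 10 min detection reagent at ambient indicates Rab9 promoter upregulation; stably transfected Huh7 cells were treated 24 h with compound in DMSO at 37 °C, 5% CO2.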
An asterisk follows results filed as active; u = inconclusive; x = no result given; [ ] = another dose, or the depositor's remark. The list is not random: actives were taken first. Their share in the collection is about 7.4%. Calls follow the shape of the dose curve; as a rule, active = well fitted curve in the direction sought with a large enough effect; inconclusive = small, poorly fitted or top-dose-only effect, or another doubt; inactive = no such curve, though single readings can be large; an effect the other way counts as inactive or inconclusive. Potency is read from the fitted curve at half-maximal effect.

SMILES	FLuc modulator	ELG1 genotoxic	SMN2 splice up	NPC1 prom act	Rab9 prom act
COc1cc2c(cc1OC)-c1cc(Nc3ccc4c(c3)OCCO4)nc(=O)n1CC2	15.1µM*	u	-0.1%	-0.9%	-9.5%
Cc1ccc(-c2ccc(CCC(=O)O)o2)cc1	10.7µM*	10.5%	u	3.5%	18.9%
O=C(COC(=O)c1ccccc1Nc1ccccc1)c1ccccc1	13.5µM*	1.8%	10.5%	-2.4%	4.4%
NC(=O)c1ccc(NC(=O)c2cnc3ccccc3n2)cc1	u	u	x	u	2.51µM*
Oc1c(CNc2ccccc2)cc(COCc2ccccc2)c2cccnc12	0.4%	-0.9%	x	-13.8%	-15.5%
CCC1CCc2sc(C(=O)NCC3CCCO3)cc2C1 (stereo not given)	5.36µM*	u	x	2.82µM*	1.78µM*
COC(=O)c1ccccc1NC(=O)C(C)c1ccc([N+](=O)[O-])cc1 (stereo not given)	-2.7%	-7.6%	-22.7%	0.0%	-7.1%
COc1c(O)cc2c(c1O)[C@@H]1O[C@@H](CO)[C@@H](O)[C@@H](O)[C@@H]1OC2=O	x	x	-7.2%[20.6 µM]	x	x
O=C(NCc1n[nH]c(=S)n1-c1cccc(C(F)(F)F)c1)c1ccco1	0.0%	0.0%	x	1.2%	-1.2%
CCc1ccc(NC(=O)/C(C#N)=C/c2cn(CC(=O)O)c3ccccc23)cc1	u	-0.3%	4.0%	0.3%	2.4%
Cc1ccc(NC(=O)C(OC(=O)c2cnc(C)cn2)c2ccccc2)c([N+](=O)[O-])c1 (stereo not given)	3.3%	4.5%	x	1.9%	1.8%
Cc1ccc(-n2nc(CO)c(C(=O)NCc3cccs3)n2)cc1	-7.4%	x	-21.4%	x	x
Cc1ccc(C2=N/C(=C\c3cccc(F)c3)C(=O)O2)cc1	3.01µM*	-0.1%	x	2.4%	1.3%
Fc1ccc(-n2nnc(-c3cccnc3)n2)cc1	15.1µM*	u	x	u	3.16µM*
COCCCn1c(SCC(=O)n2c(C)c(C)c3ccccc32)nnc1-c1ccoc1C	4.6%	18.4µM*	-10.1%	1.0%	17.3%
CCn1cc2nc(SCc3cc(C)ccc3C)n(CCc3ccccc3)c(=O)c2n1	4.7%	x	x	x	x
COc1ccc(CN(C(=O)c2cc3ccccc3oc2=O)C2CCS(=O)(=O)C2)cc1OC (stereo not given)	19µM*	u	u	3.98µM*	u
Cc1cccc(-n2c(=O)c3c4c(sc3n3cnnc23)CCCC4)c1	2.4%	x	-4.5%	x	x
COc1ccc(C2=NN(c3ccccc3)C(c3ccc(OC)c(OC)c3)C2)cc1 (stereo not given)	u	6.0%	x	26.5%	u
CC1=C(C(=O)OC(C)(C)C)C(c2cccc3ccccc23)NC(=O)N1 (stereo not given)	1.4%	-6.2%	x	-4.4%	1.9%
CC(=O)N1CCC(=NNc2nc3ccccc3[nH]2)CC1	u	3.4%	u	0.6%	-6.3%
C/C(=N/NC(=O)c1ccc(C)s1)c1cccc(NC(=O)c2ccoc2C)c1	16.9µM*	-19.4%	x	2.1%	27.0%
O=C(NCCc1ccccc1Cl)c1ccc2c(c1)nc1n2CCCCC1	0.536µM*	x	x	x	x
CC(C)n1c(SCC(=O)Nc2ccc(N3CCOCC3)cc2)nnc1-c1ccco1	u	-3.6%	x	7.3%	-0.4%
Cc1cccc2cc3c(N)c(C#N)sc3nc12	u	1.3%	-6.4%	-1.3%	-2.9%
SMILES	FLuc modulator	ELG1 genotoxic	SMN2 splice up	NPC1 prom act	Rab9 prom act
CC(C)Sc1nc(SCC(=O)O)c2c3c(sc2n1)COC(C)(C)C3	13.5µM*	u	x	u	u
CCc1ccc(C(=O)Cn2ncc(Cl)c(Cl)c2=O)cc1	7.57µM*	12.1%	x	-14.3%	-8.4%
O=C(CSc1nc2ccccc2c2c1CCCC2)N1CCOCC1	1.9%	-8.1%	x	-3.5%	-1.1%
O=C1NC(=O)c2cc(Oc3ccc([N+](=O)[O-])cc3)ccc21	4.2%	4.9%	x	-1.7%	-2.7%
O=C(CN1C(=O)C(=O)N(C2CCCC2)C1=O)Nc1ccccc1OC(F)F	x	-2.5%	x	x	x
COc1cc2sc(-c3ccc(S(C)(=O)=O)cc3)c(-c3ccc4c(c3)OCO4)c2cc1OC	x	0.1%	x	x	x
CC(=O)Nc1ccc(NC(=O)c2ccc(-n3c(C)ccc3C)cc2)cc1	21.3µM*	u	x	-4.8%	-4.2%
CCOc1ccc(CN(C(=O)c2cc3ccccc3oc2=O)C2CCS(=O)(=O)C2)cc1 (stereo not given)	12µM*	u	x	u	3.16µM*
Cc1ccc(C(=O)N/N=C\c2c(C)nn(-c3ccccc3)c2Cl)cn1	10.7µM*	5.8%	u	2.6%	-4.1%
CCN=C1S/C(=C\c2ccc(N3CCOCC3)cc2C)C(=O)N1CC	-8.7%	-1.6%	-11.6%	-15.6%	-15.5%
CC1CN(C(=S)Nc2cccc(Cl)c2Cl)CC(C)O1 (stereo not given)	3.5%	-6.9%	x	-2.7%	-1.2%
COc1ccc(C(=O)Nc2cccc(C(=O)O)c2)cc1S(=O)(=O)N1CCCC1	10.7µM*	-1.0%	x	u	u
CCOC(=O)COc1ccccc1C1C(C(=O)OC)=C(C)NC2=C1C(=O)c1ccccc12 (stereo not given)	u	x	1.8%	x	x
COc1ccc(N(CC(=O)N2CCOCC2)S(C)(=O)=O)cc1OC	2.6%	3.9%	x	-2.5%	2.8%
CCOC(=O)c1nn(-c2ccc3ccccc3c2)cc1O	8.49µM*	14.6µM*	13.3%	u	23.2%
Cc1cc(-c2nnco2)c(C)n1-c1ccc(F)cc1	16.9µM*	5.5%	0.0%	26.0%	29.6%
COc1ccccc1Nc1nc(-c2ccccc2)c(CC(=O)O)s1	16.9µM*	x	11.7%	x	x
NC(=O)c1cc([N+](=O)[O-])ccc1NCc1ccc(C(=O)O)cc1	-4.5%	2.9%	x	2.1%	-2.9%
O=C(CC(c1cccs1)N1Cc2ccccc2C1=O)Nc1ccc(F)cc1 (stereo not given)	0.8%	x	x	x	x
Cc1occc1C(=O)Nc1ccc(S(N)(=O)=O)cc1	u	2.0%	8.0%	0.0%	6.9%
COc1ccc(C2=NN(C(C#N)c3ccc(OC)c(OC)c3)C(c3ccccc3)C2)cc1 (stereo not given)	12µM*	5.8µM*	94.5%	14.4%	u
CN(C)S(=O)(=O)c1ccc(NC(=O)COC(=O)C2COc3ccccc3O2)cc1 (stereo not given)	3.2%	1.6%	13.1%	1.8%	-1.5%
Fc1ccccc1/C=N/Nc1nc(-c2ccccn2)nc2ccccc12	9.53µM*	8.9%	x	-24.2%	-28.1%
CN(C(=O)c1ccccc1C(=O)OCC(=O)c1ccc(F)cc1)c1ccccc1	u	-1.2%	x	0.6%	-4.6%
CC1CC[C@@]23CCC4(C)[C@@]5(C)CCC6C(C)(C)C(=O)CC[C@@]6(C)C5C=C[C@@]4(OC2=O)C3C1C (stereo not given in full)	x	x	6.3%	x	x
NS(=O)(=O)c1cc(C(=O)NNC(=O)c2ccc3c(c2)OCO3)ccc1Cl	x	10.6%	x	x	x
